“And” between values parts separate entries of the source, which are not always exact repeats. Identical values can stand only once. Records with an inconclusive call do not appear. Where a call stands in place of a potency, no number is given. Values without a mark were called inactive. The source made the active and inactive calls. Calls come from the whole dose curve; as a rule, active = well fitted inhibition curve with a large enough effect; inconclusive = small, poorly fitted or top-dose-only effect; inactive = flat fitted curve, though single readings scatter.
Tested on: MCC-26
Experiment: qHTS assay to identify novel small-molecules to repurpose for Merkel cell carcinoma treatment (AID 1296009); note: nearly all actives have a fitted effect of over 60% in size
Details: MCC and control cell lines, CellTiter-Glo viability, 72 h; series mostly up to 46 µM; activity change, negative = cytotoxicity: at the top concentration
Source text: MCC is a rare and aggressive neuroendocrine skin cancer with limited treatment options. Approximately 80% of MCCs have the Merkel cell polyomavirus (MCPyV) DNA integrated into the host genome (virus-positive: VP-MCC) and viral oncogenes drive oncogenesis. The remaining MCCs are virus-negative (VN-MCC) and are caused by UV mutagenesis. To identify novel treatments for VP-MCC and/or VN-MCC we screened three VP-MCC cell lines (WAGA, MKL-1, MKL-2), three VN-MCC cell lines (MCC-13, MCC-26, UISO), and four immortalized, non-transformed control cell lines (HaCaT, HEK293T, CRL7250, NIH-3T3) against ~2,400 compounds in the NCGC Pharmaceutical Collection (NPC) and ~1,900 compounds in the Mechanism Interrogation PlatE (MiPE). Using cell viability as a readout (CellTiter-Glo assay) we found both overlapping and distinct drugs that can be repurposed for the treatment of VP-MCC and VN-MCC.
A high-throughput screen was conducted in 1536-well white flat bottom plates (Corning) on a Kalypsys robotic system. Cell lines WAGA, MKL-1, MKL-2, MCC-13, MCC-26, UISO, HaCaT, HEK293T, CRL7250, and NIH-3T3 were screened against 2 small molecule annotated drug libraries NPC and MIPE in dose response (8 and 11 pt. respectively) measuring cell viability after 72 hours of incubation. […] A 1,536 pintool (Kalypsys) was used to transfer 23 nL of compound in DMSO to the 1,536-well assay plates. After 72 hr incubation at 37 degree celsius, 2.5 uL of CellTiter-Glo (Promega) was dispensed into each well using a BiorapTR. Plates were incubated at room temperature for 10 min, transferred to a ViewLux (PerkinElmer) and the luminescence was recorded using an exposure time of 2 seconds. Relative luminescence units (RLUs) were normalized to in-plate controls (no cells as a positive (cytotoxicity) control, DMSO as negative control) and the normalized data was processed using NCATS in-house software.
Potency is the fitted concentration of half-maximal effect.

Row | Compound | Potency | activity change, negative = cytotoxicity [%]
1 | CC1=NN(c2ccccc2)C(=O)C1 | inactive | –
2 | CC[C@H](C)C(=O)O[C@H]1C[C@@H](C)C=C2C=C[C@H](C)[C@H](CC[C@@H]3C[C@@H](O)CC(=O)O3)[C@H]21 | – | -10.6
3 | C[C@@H]1CN(c2c(F)c(N)c3c(=O)c(C(=O)O)cn(C4CC4)c3c2F)C[C@H](C)N1 | inactive | –
4 | CC1=CC(=O)c2ccccc2C1=O | inactive | –
5 | Cc1cccc(Nc2ccncc2S(=O)(=O)NC(=O)NC(C)C)c1 | inactive | –
6 | COc1cnc(NS(=O)(=O)c2ccc(N)cc2)nc1 | inactive | –
7 | COc1ccc(-c2ccc3cc(C(=O)O)ccc3c2)cc1C12CC3CC(CC(C3)C1)C2 | inactive | –
8 | Nc1nc(N)nc(-c2cc(Cl)ccc2Cl)n1 | inactive | –
9 | C[C@@H]1C[C@H]2[C@@H]3CCC4=CC(=O)C=C[C@]4(C)[C@@]3(Cl)[C@@H](O)C[C@]2(C)[C@@]1(OC(=O)c1ccco1)C(=O)CCl | inactive | –
10 | CCCCS(=N)(=O)CCC(N)C(=O)O (stereo not given) | – | 6.5
11 | CC(C)(C)NC(=O)[C@H]1CC[C@H]2[C@@H]3CC[C@H]4NC(=O)C=C[C@]4(C)[C@H]3CC[C@]12C | inactive | –
12 | COc1cc(NS(=O)(=O)c2ccc(N)cc2)nc(OC)n1 | inactive | –
13 | CN(C)c1ccc(C(=C2C=CC(=[N+](C)C)C=C2)c2ccc(N(C)C)cc2)cc1 | 7.5 µM (active) and 4.69 µM (active) | –
14 | CC(=O)Oc1ccccc1C(=O)Nc1ncc([N+](=O)[O-])s1 | inactive | –
15 | O=C(O)c1ccc(-n2nc(-c3ccccc3O)nc2-c2ccccc2O)cc1 | inactive | –
16 | CCC(=O)O[C@]1(C(=O)SCF)[C@H](C)C[C@H]2[C@@H]3C[C@H](F)C4=CC(=O)C=C[C@]4(C)[C@@]3(F)[C@@H](O)C[C@@]21C | inactive | –
17 | O=C(O)c1cn(C2CC2)c2cc(N3CCNCC3)c(F)cc2c1=O | inactive | –
18 | COc1cc2ncnc(Nc3cccc(Cl)c3)c2cc1OC | – | -9.76
19 | O=S(=O)(O)CCS | inactive | –
20 | CCCc1cc(C(N)=S)ccn1 | inactive | –

Row | Compound | Potency | activity change, negative = cytotoxicity [%]
21 | COc1cccc(N(C)C(=S)Oc2ccc3c(c2)CCCC3)n1 | inactive | –
22 | CCc1c2c(nc3ccc(OC(=O)N4CCC(N5CCCCC5)CC4)cc13)-c1cc3c(c(=O)n1C2)COC(=O)[C@]3(O)CC | 16.8 µM (active) | –
23 | CCOC(=O)c1ccc(C#Cc2ccc3c(c2)C(C)(C)CCS3)nc1 | inactive | –
24 | CN(C)CCc1c[nH]c2ccc(C[C@H]3COC(=O)N3)cc12 | inactive | –
25 | CCOC(=O)c1ccc(OC(=O)CCCCCN=C(N)N)cc1 | inactive | –
26 | NC(=O)c1cccc(N)c1 | – | 3.58
27 | O=NN(CCCl)C(=O)NC1CCCCC1 | inactive | –
28 | COc1cc2c(Nc3ccc(Br)cc3F)ncnc2cc1OCC1CCN(C)CC1 | – | 5.71
29 | Oc1c(Cl)cc(Cl)c2cccnc12 | – | -17.4
30 | CNCC[C@H](Oc1cccc2ccccc12)c1cccs1 | inactive | –
31 | O=C(O)c1cccnc1 | inactive | –
32 | O[C@@H](CNC[C@H](O)[C@H]1CCc2cc(F)ccc2O1)[C@@H]1CCc2cc(F)ccc2O1 | – | -16.3
33 | NC(=O)c1ccc2[nH]ccc2c1 | – | -10.8
34 | COc1ccc2cc3[n+](cc2c1OC)CCc1cc2c(cc1-3)OCO2 | inactive | –
35 | O=S(=O)(c1cccc2cnccc12)N1CCCNCC1 | inactive | –
36 | C[C@]12C=CC(=O)C=C1CC[C@@H]1[C@@H]2C(=O)C[C@@]2(C)[C@H]1CC[C@]2(O)C(=O)CO | inactive | –
37 | C[C@@H](CN1CC(=O)NC(=O)C1)N1CC(=O)NC(=O)C1 | inactive | –
38 | Cc1oc(=O)oc1CN1CCN(c2cc3c(cc2F)c(=O)c(C(=O)O)c2n3C(C)S2)CC1 (stereo not given) | inactive | –
39 | O=C(NCC1CN(c2ccc(N3CCOCC3=O)cc2)C(=O)O1)c1ccc(Cl)s1 (stereo not given) | inactive | –
40 | CC(C)C1CCC(C(=O)N[C@H](Cc2ccccc2)C(=O)O)CC1 (stereo not given in full) | inactive | –

Source: PubChem BioAssay (NCATS)
